In PubChem BioAssay (NCI):
Compounds without any hit were thinned out: in the full panel of roughly 83,000, 20% have a hit.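 The test compound was applied at a single concentration to cells in 96-well plates for 48 hours, and percent growth was recorded.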 Activity calls are given as the source filed them. How the source made its calls: active means growth percent below 10; inactive means the rest.

How the values were obtained:
Test in all cases: NCI-60 one-dose screen, 48 h (100 = growth as untreated, 0 = no growth, -100 = all killed)
HCT-15 colon = settings: 10 µM unless noted
HT29 colon = settings: 10 µM unless noted
SNB-19 CNS = settings: 10 µM unless noted
U251 CNS = settings: 10 µM unless noted
PC-3 prostate = settings: 10 µM unless noted
SK-MEL-5 melanoma = settings: 10 µM unless noted
UACC-62 melanoma = settings: 10 µM unless noted
LOX IMVI melanoma = settings: 10 µM unless noted
SK-MEL-28 melanoma = settings: 10 µM unless noted
SK-MEL-2 melanoma = settings: 10 µM unless noted
EKVX NSCLC = settings: 10 µM unless noted
SN12C renal = settings: 10 µM unless noted
UO-31 renal = settings: 10 µM unless noted
TK-10 renal = settings: 10 µM unless noted
ACHN renal = settings: 10 µM unless noted
CAKI-1 renal = settings: 10 µM unless noted
A498 renal = settings: 10 µM unless noted
CCRF-CEM leukemia = settings: 10 µM unless noted
SNB-75 CNS = settings: 10 µM
MOLT-4 leukemia = settings: 10 µM unless noted

Measured: growth

CC12CCCC(CC(=O)c3[nH]c4ccccc4c31)C2 (centres undefined)
inactive: HCT-15 colon 26.6% | HT29 colon 13.2% | SNB-19 CNS 27.9% | U251 CNS 24.9% | PC-3 prostate 22.5% | UACC-62 melanoma 37.4% | LOX IMVI melanoma 36.2% | SK-MEL-28 melanoma 53% | SK-MEL-2 melanoma 30% | EKVX NSCLC 42.1% | SN12C renal 51.8% | UO-31 renal 51.4% | TK-10 renal 75.4% | ACHN renal 52.6% | CAKI-1 renal 41.7% | CCRF-CEM leukemia 16.6%
active: SK-MEL-5 melanoma 6.25% | A498 renal -6.37%

Cc1nn(-c2ccc([N+](=O)[O-])cc2)c2ncnc(NCCc3ccccc3)c12
inactive: HCT-15 colon 95.4% | HT29 colon 103% | SNB-75 CNS 87.9% | SNB-19 CNS 97.2% | U251 CNS 102% | PC-3 prostate 88.7% | SK-MEL-5 melanoma 104% | UACC-62 melanoma 90.5% | LOX IMVI melanoma 103% | SK-MEL-28 melanoma 106% | SK-MEL-2 melanoma 110% | EKVX NSCLC 52.6% | SN12C renal 102% | UO-31 renal 79.7% | TK-10 renal 108% | ACHN renal 99.8% | CAKI-1 renal 87.2% | A498 renal 81.7% | CCRF-CEM leukemia 100% | MOLT-4 leukemia 64.7%

COc1ccc(-n2c(=S)sc3c(Cl)nc(C)nc32)c(OC)c1
inactive: HCT-15 colon 21% | SNB-19 CNS 12.5% | PC-3 prostate 56.5% | SK-MEL-5 melanoma 80.1% | UACC-62 melanoma 51.6% | SK-MEL-2 melanoma 23.2% | EKVX NSCLC 49.3% | SN12C renal 27% | TK-10 renal 45.7% | ACHN renal 56.8% | A498 renal 110%
active: HT29 colon -7.41% | U251 CNS -39.6% | LOX IMVI melanoma -81.9% | SK-MEL-28 melanoma -3.3% | UO-31 renal -36.2% | CAKI-1 renal -41.8% | CCRF-CEM leukemia -1.34%

O=C(Nc1ccc(Cl)c(Cl)c1)NS(=O)(=O)c1cnccc1Oc1ccc(F)cc1
inactive: HCT-15 colon 73.9% | HT29 colon 75.1% | SNB-75 CNS 79% | SNB-19 CNS 57% | U251 CNS 56.8% | PC-3 prostate 22.2% | SK-MEL-5 melanoma 108% | UACC-62 melanoma 59.2% | LOX IMVI melanoma 83.3% | SK-MEL-28 melanoma 94.5% | SK-MEL-2 melanoma 64.3% | EKVX NSCLC 15.1% | SN12C renal 76.3% | UO-31 renal 67.4% | TK-10 renal 42.3% | ACHN renal 43.5% | A498 renal 33.7% | MOLT-4 leukemia 52.3%
active: CAKI-1 renal 5.6% | CCRF-CEM leukemia 2.81%

Cn1ccc(=O)c(S(N)(=O)=O)c1
inactive: HCT-15 colon 109% | HT29 colon 107% | SNB-75 CNS 79.2% | SNB-19 CNS 95.5% | U251 CNS 90.7% | PC-3 prostate 101% | SK-MEL-5 melanoma 112% | UACC-62 melanoma 95.8% | SK-MEL-28 melanoma 116% | SK-MEL-2 melanoma 99.8% | EKVX NSCLC 89.3% | SN12C renal 101% | UO-31 renal 69% | TK-10 renal 113% | ACHN renal 95.5% | CAKI-1 renal 67.2% | A498 renal 107% | CCRF-CEM leukemia 99.9%

CCC(=O)Oc1ccc(/C(=C(/C)Cc2cccc(OC)c2)c2ccc(OCCN(C)C)cc2)cc1
inactive: HCT-15 colon 48.2% | HT29 colon 43.7% | SNB-19 CNS 92.6% | U251 CNS 71.3% | PC-3 prostate 85.5% | SK-MEL-5 melanoma 92.9% | UACC-62 melanoma 103% | LOX IMVI melanoma 73.4% | SK-MEL-28 melanoma 110% | SK-MEL-2 melanoma 100% | EKVX NSCLC 94.4% | SN12C renal 85.9% | UO-31 renal 67.4% | TK-10 renal 99.4% | ACHN renal 99.5% | CAKI-1 renal 91.3% | A498 renal 84.4% | CCRF-CEM leukemia 42.8% | MOLT-4 leukemia 68.4%

CN(C[C@H]1Cc2c(cccc2N2CCN(Cc3ccccn3)CC2)CN1)[C@H]1CCCc2cccnc21
inactive: HCT-15 colon 37.3% | HT29 colon 36.9% | SNB-19 CNS 57.6% | U251 CNS 32.5% | PC-3 prostate 45.7% | SK-MEL-5 melanoma 55.8% | UACC-62 melanoma 85.1% | LOX IMVI melanoma 44.9% | SK-MEL-28 melanoma 88.5% | SK-MEL-2 melanoma 73.2% | EKVX NSCLC 54.8% | SN12C renal 53.5% | UO-31 renal 20.1% | TK-10 renal 58.7% | ACHN renal 43.2% | CAKI-1 renal 42.8% | A498 renal 65.9% | CCRF-CEM leukemia 41.2% | MOLT-4 leukemia 41%

FC(F)(F)c1ccccc1-c1cn2c(ccc3ccccc32)n1
inactive: HCT-15 colon 55.4% | HT29 colon 42.2% | SNB-19 CNS 83% | U251 CNS 88.5% | PC-3 prostate 79.4% | SK-MEL-5 melanoma 80.7% | UACC-62 melanoma 55.4% | LOX IMVI melanoma 74.5% | SK-MEL-28 melanoma 81.8% | SK-MEL-2 melanoma 51.8% | EKVX NSCLC 88.5% | SN12C renal 88.3% | UO-31 renal 61.1% | TK-10 renal 125% | ACHN renal 82.3% | CAKI-1 renal 58.7% | A498 renal 81.6% | CCRF-CEM leukemia 78.6% | MOLT-4 leukemia 107%

O=C(c1c[nH]c(=O)c(-c2ccccc2)c1)c1ccccc1O
inactive: HCT-15 colon 97.7% | HT29 colon 101% | SNB-19 CNS 81.5% | U251 CNS 89.2% | PC-3 prostate 89.2% | SK-MEL-5 melanoma 95.4% | UACC-62 melanoma 81.1% | LOX IMVI melanoma 103% | SK-MEL-28 melanoma 93.5% | SK-MEL-2 melanoma 93.1% | EKVX NSCLC 94.7% | SN12C renal 85.2% | UO-31 renal 68.6% | TK-10 renal 94.8% | ACHN renal 82.8% | CAKI-1 renal 85% | A498 renal 76.8% | CCRF-CEM leukemia 99.5% | MOLT-4 leukemia 96.1%

COc1ccc(-n2c(-c3ccccc3)c(-c3ccccc3)c3c(SCC(=O)N/N=C/c4ccc(Cl)cc4)ncnc32)cc1
inactive: HCT-15 colon 105% | HT29 colon 94.4% | SNB-19 CNS 100% | U251 CNS 91.6% | PC-3 prostate 83.3% | SK-MEL-5 melanoma 86.9% | UACC-62 melanoma 86.7% | LOX IMVI melanoma 88.4% | SK-MEL-28 melanoma 104% | SK-MEL-2 melanoma 107% | EKVX NSCLC 87% | SN12C renal 99% | UO-31 renal 74.5% | TK-10 renal 108% | ACHN renal 101% | CAKI-1 renal 87.9% | A498 renal 75.6% | CCRF-CEM leukemia 93.4% | MOLT-4 leukemia 97%

CCCC(=O)Oc1ccc(/C(=C(\C)c2ccccc2)c2ccc(OCCN(CC)CC)cc2)cc1
inactive: HCT-15 colon 49.7% | SNB-19 CNS 85.7% | U251 CNS 65.1% | PC-3 prostate 60.7% | SK-MEL-5 melanoma 64.1% | UACC-62 melanoma 80.4% | LOX IMVI melanoma 79.8% | SK-MEL-28 melanoma 68.3% | SK-MEL-2 melanoma 97.2% | EKVX NSCLC 99.3% | SN12C renal 86.3% | UO-31 renal 51.4% | TK-10 renal 86% | ACHN renal 90.7% | CAKI-1 renal 96.9% | A498 renal 93.7% | CCRF-CEM leukemia 69.7% | MOLT-4 leukemia 53.7%
active: HT29 colon 5.74%

N=c1ccc2nc3ccc(N)cc3sc-2c1
active: SNB-19 CNS 4.78% | U251 CNS 6.47% | PC-3 prostate 7.2% | SK-MEL-5 melanoma -80.3% | LOX IMVI melanoma 3.98% | SN12C renal 6.7% | MOLT-4 leukemia 8.58%
inactive: HCT-15 colon 27.3% | HT29 colon 41.3% | UACC-62 melanoma 16.4% | SK-MEL-28 melanoma 57.1% | SK-MEL-2 melanoma 50.9% | EKVX NSCLC 47.9% | UO-31 renal 69.1% | TK-10 renal 11.9% | ACHN renal 55.2% | CAKI-1 renal 46.4% | A498 renal 70.6% | CCRF-CEM leukemia 21.3%

CC(C)(C)n1cc(-c2ccnc(NCCNS(=O)(=O)c3ccc(F)cc3)c2)c(-c2cccc(O)c2)n1
inactive: HT29 colon 15.8% | SNB-19 CNS 71.3% | U251 CNS 48.4% | PC-3 prostate 35.5% | SK-MEL-5 melanoma 19.4% | UACC-62 melanoma 61.8% | LOX IMVI melanoma 31.2% | SK-MEL-28 melanoma 52.4% | SK-MEL-2 melanoma 66.5% | EKVX NSCLC 63% | SN12C renal 55.8% | UO-31 renal 53.9% | TK-10 renal 102% | ACHN renal 63% | CAKI-1 renal 61.3% | A498 renal 56.7% | CCRF-CEM leukemia 46.4% | MOLT-4 leukemia 35.3%
active: HCT-15 colon 8.99%

Cc1nc2ncccc2nc1Nc1ccc(S(=O)(=O)Nc2ccccn2)cc1
inactive: HCT-15 colon 123% | HT29 colon 121% | SNB-19 CNS 88.5% | U251 CNS 94.4% | PC-3 prostate 88.1% | SK-MEL-5 melanoma 99% | UACC-62 melanoma 89.4% | LOX IMVI melanoma 85.1% | SK-MEL-28 melanoma 101% | SK-MEL-2 melanoma 104% | EKVX NSCLC 98% | SN12C renal 93.7% | UO-31 renal 61.5% | TK-10 renal 106% | ACHN renal 95.2% | CAKI-1 renal 82.6% | A498 renal 104% | CCRF-CEM leukemia 107% | MOLT-4 leukemia 91.9%

NC(=O)CCCN1C/C(=C\c2ccccc2)C(=O)c2ccccc21
inactive: HCT-15 colon 105% | HT29 colon 93.2% | SNB-19 CNS 88.7% | U251 CNS 96.7% | PC-3 prostate 89.6% | SK-MEL-5 melanoma 104% | UACC-62 melanoma 87.2% | LOX IMVI melanoma 104% | SK-MEL-28 melanoma 95.7% | SK-MEL-2 melanoma 90.4% | EKVX NSCLC 106% | SN12C renal 92.4% | UO-31 renal 78.1% | TK-10 renal 95% | ACHN renal 98.7% | CAKI-1 renal 90.6% | A498 renal 107% | CCRF-CEM leukemia 110% | MOLT-4 leukemia 104%
